ugtP null kill: growth inhibition of S. aureus ugtP deletion strain | growth inhibition, % (no concentration beside the values) | S. aureus RN4220 ugtP deletion, OD600 growth, 16 h | 330,000 tested, 0.54% active | AID 1259309; in the data active = growth inhibition above about 68%;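 also: plate controls were untreated wells for no effect and antibiotic for full effect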
TcdB inh: blocks C. difficile toxin B glycohydrolase activity; P18177; TcdB glycohydrolase enzymatic assay, plate reader; inhibition, % at 9.99 µM; 350,000 tested, 0.24% active; AID 652162; in the data active = inhibition above about 10%
PrP 5UTR inh: inhibition of PrP 5' UTR reporter expression. cell-based PrP 5' UTR mRNA reporter, plate reader. inhibition, % (test concentration not listed). 340,000 tested, 0.35% active; in the data active = inhibition above about 52%; also: 0 = median of the neutral control wells
PfHsp40 yeast: rescue of PfHsp40-mediated yeast toxicity; growth rescue, % at 12.5 µM; 340,000 tested, 0.68% active; S. cerevisiae expressing PfHsp40, growth rescue, ATP luminescence; AID 504582; in the data active = growth rescue above about 28%, passing the limit was not always enough; inconclusive = no clear call, values can overlap the other calls;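 also: yeast W303a lacking pdr1 and pdr3 grown in galactose medium; growth measured after three days at 30 °C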
RN4220 kill: S. aureus RN4220 growth inhibition; inhibition, % (test concentration not listed); 330,000 tested, 0.33% active; OD600, 16 h; in the data active = inhibition above about 85%;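 also: plate controls were untreated cells for no effect and reference antibiotic for full effect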
Active calls of the source: *; ? = inconclusive; · = not tested or not shown. A selection: hits, their analogues and other compounds. The true share with any hit is near 1.2%.

SMILES | ugtP null kill | TcdB inh | PrP 5UTR inh | PfHsp40 yeast | RN4220 kill
O=c1cc(-c2ccc(Cl)cc2)oc(=O)[nH]1 | -1 | 2 | -18 | 0 | 5
O=C(O)c1cc(-c2ccc(N3CCOCC3)cc2)nn1-c1ccc(F)cc1F | 3 | 2 | -20 | 40* | 3
CN(C)C(=O)c1cc(C(=O)c2ccccc2)c[nH]1 | 1 | 1 | -17 | 0 | 2
Cc1noc(C)c1COc1ccc(C(=O)OC(C)C(=O)Nc2ccc(N3CCOCC3)cc2)cc1 (stereo not drawn) | 12 | · | -7 | 67* | 4
C[C@H](CO)N1C[C@H](C)[C@@H](CN(C)S(=O)(=O)c2cn(C)cn2)Oc2c(NS(C)(=O)=O)cccc2C1=O | · | -1 | · | · | ·
CCn1cc(C(=O)O)c(=O)c2cc(F)c(N3CCN(C(=O)Nc4ccccc4)CC3)cc21 | 96* | · | -2 | 0 | 86
Cc1ccc(-c2cc(-c3cccc(F)c3)n[nH]2)c(O)c1 | 58 | · | -140 | 66* | -13
CN1C(=O)c2cc(NC(=O)Nc3ccccc3F)ccc2OC[C@@H]2O[C@H](CC(=O)NCc3ccc(-c4ccccc4)cc3)CC[C@H]21 | · | 1 | · | · | ·
CCC(C)Sc1cccc(-c2nc3ccc(C)cn3c2NCc2ccccc2)c1 (stereo not drawn) | · | 0 | -14 | 7 | ·
S=C(Nc1ccc(Cl)c(Cl)c1)NC1CCCCC1 | 75 | 1 | -33 | 190* | 74
CCC(=O)Nc1ccc2c(c1)OC[C@H](C)N(Cc1ccccc1C(=O)O)C[C@@H](C)[C@@H](OC)CN(C)C2=O | · | 0 | · | · | ·
COc1cc(S(=O)(=O)NC2CCCCC2C)ccc1F (stereo not drawn) | -1 | 0 | -12 | 98* | 2
Cc1ccc(C(=O)ONc2ccc(N=O)cc2)cc1 | 100* | · | -2 | 3 | 1
c1ccc(-c2ncc(-c3ccn[nH]3)s2)cc1 | -4 | 1 | -41 | 65* | 7
COc1ccc(C2=NOC(C(=O)NO)C2)cc1OC1CCCC1 (stereo not drawn) | · | 0 | · | · | ·
Cc1cccn2c(=S)[nH]nc12 | 1 | 16* | -7 | ? | 6
COc1ccccc1C(=O)O/N=C(\N)c1ccccn1 | 9 | 1 | -67 | -2 | 2
O=c1c2ccccc2nc(-c2ccc(-c3ccccc3)cc2)n1-c1ccncc1 | 2 | 0 | -22 | 341* | 5
O=C(c1cccnc1)N1C[C@@H]2[C@H](c3ccccc31)[C@@H](CO)N2C(=O)C1CC1 | · | -1 | · | · | ·
O=S(=O)(c1ccccc1)N1[C@H](CO)[C@H]2c3ccccc3NC[C@H]21 | · | -1 | · | · | ·
CC(C)CC(=O)N1CCN(Cc2ccc(Br)cc2)CC1 | 13 | 11* | -22 | -1 | 3
CCN(CC)c1ccc(C=NNc2nc3ccccc3[nH]2)cc1 | 99* | · | · | · | 97*
Cc1cccc(C=NNC(=O)c2ccc(Cl)cc2)c1O | 73 | · | · | · | 93*
CCOc1ccc(NC(=O)c2ccc(CC)s2)c([N+](=O)[O-])c1 | 11 | 10* | -69 | -1 | 10
O=C(Nc1nnc(-c2ccccc2)o1)c1nc2ccccc2s1 | 98* | -3 | -35 | -1 | 98*
SMILES | ugtP null kill | TcdB inh | PrP 5UTR inh | PfHsp40 yeast | RN4220 kill
NNC(=O)CCc1nc2ccc(O)cc2[nH]1 | · | 14* | -12 | 0 | ·
N#CC(C#N)=c1ccc2c(c1)N1C3=C(CCCC3)CC3CCCCC31N=2 (stereo not drawn) | 92* | · | -3 | 1 | 91*
Cc1cccc(NC(=S)NNC(=O)c2csc3c2CCCC3)c1 | -21 | · | -25 | 141* | 5
Nc1ccc2ccccc2c1N=Nc1ccccc1 | 95* | 2 | -14 | 7 | 8
Cc1nc(C)n(C(C)CNC(=O)c2ccccc2)n1 (stereo not drawn) | 6 | 1 | -16 | -1 | 3
O=S(=O)(O)c1cccc2c(N=Nc3ccc(O)c4ncccc34)cccc12 | -4 | -2 | -11 | 94* | 35
CCc1ccc(OCC(=O)NNC(=S)NC(=O)C2CCCCC2)c(Br)c1 | 4 | -1 | 0 | 9 | 31
O=C1NC(=O)C(=Cc2ccccc2OCCOc2ccc([N+](=O)[O-])cc2)C(=O)N1 | -4 | · | -20 | 45* | 28
Cc1ccc(Oc2nnc(-c3ccccc3)c3ccccc23)cc1 | 90* | 1 | -24 | 6 | -1
CCN1/C(=C/C=C/c2oc3ccc4ccccc4c3[n+]2CC)Oc2ccc3ccccc3c21 | 99* | · | · | · | 98*
CCN(CC)C(=S)SSC(=S)N(CC)CC | 99* | -2 | 15 | -4 | 28
O=C(C[C@H]1CC[C@@H]2[C@H](COC[C@@H](O)CN2C(=O)c2ccccn2)O1)NC1CCC1 | · | 15* | · | · | ·
O=C(c1cccnc1)N1CC(=O)N2[C@H](CO)[C@@H](c3ccc(/C=C/c4ccccc4)cc3)[C@H]2C1 | · | -2 | · | · | ·
O=C(c1ccc(-c2ccccc2)c(F)c1)C1CCCN(C(=O)c2cncs2)C1 (stereo not drawn) | 16 | 1 | -11 | 412* | 5
CCCNC(=O)N1C[C@@H](O)COC[C@H]2O[C@@H](CC(=O)N3CCN(C)CC3)CC[C@@H]21 | · | 0 | · | · | ·
O=C(Nc1ccc2oc(-c3ccncc3)nc2c1)c1ccc([N+](=O)[O-])o1 | 77 | -2 | -16 | 1 | 100*
O=C1OCC/C1=C\c1ccc(O)cc1 | 4 | 21* | -9 | -1 | 1
Cc1cc(Cl)ccc1C(=O)C1CCCN(C(=O)c2cncs2)C1 (stereo not drawn) | 2 | 0 | 1 | 377* | 4
CCN(CC)c1ccccc1 | 12 | -4 | -5 | -1 | 6
Cc1ccc(SCCNC(=O)c2ccc([N+](=O)[O-])c(C)c2)cc1 | 2 | 0 | -26 | 6 | 2
Cc1cccc(S(=O)(=O)N2CCCCN3[C@@H](CO)[C@@H](c4ccc(C#CC(C)C)cc4)[C@@H]3C2)c1 | · | -6 | · | · | ·
O=C1OCCC1=Cc1ccccc1 | 5 | 1 | -12 | 1 | 6
Cc1noc(C)c1NC(=O)N(C)C[C@@H]1Oc2c(NC(=O)C3CC3)cccc2C(=O)N([C@H](C)CO)C[C@H]1C | · | 0 | · | · | ·
NC(N)=NN=Cc1ccc(N2CCOCC2)cc1 | -6 | · | · | · | 2
CC(C)NC(=O)Nc1ccc2c(c1)C(=O)N([C@@H](C)CO)C[C@@H](C)[C@@H](CN(C)CC1CCCCC1)O2 | · | 0 | · | · | ·
Cc1ccc(-c2n[nH]c(=S)n2N=Cc2ccc(C)s2)cc1 | -5 | · | · | · | 3
Nc1nc(-c2ccccc2)c(-c2ccc([N+](=O)[O-])cc2)s1 | 4 | 1 | -9 | 233* | -8
CN(C)S(=O)(=O)c1ccc(C(=O)Nc2nnc(-c3ccc4c(c3)CCCC4)o2)cc1 | 99* | 1 | 4 | -2 | 98*
CN1CCN(Cc2cc(C(C)(C)C)c(O)c(C(C)(C)C)c2)CC1 | -1 | · | -11 | -1 | 4
